According to the supplement of paper PMC12632987:
Over roughly 4,500 sequences, “median log2 fold change of GCK-ALFA target abundance (FLAG IP / Myc IP barcode read proportion)” has its median near 0.078; the lowest 2% begin near -0.6. The sample as a whole holds a higher share of the lowest values than the screen did.

B1: GBRAP_11_2748 (protein)
chain: KKEKLKEIAKAAEELAALLDKLIAEGVDNAELQAAAEKALKELAELVEKYGDESLKKLVAIIQEEFAQAKADPATAEAHWRNALAAARVLAGQVLLEIEE
B2: GBRAP_160_4544 (protein)
chain: KEKVEEAIKDIDERAAFVKSLVGKVSTEELINFFDVEVGSFIMELEELGLLTDELGEEIDKIADETKATLKANPNASDEEKKALIDEAAEKIKEAILKHS
B3: GBRAP_26_5425 (protein)
chain: LDEAVERAIERISAAAAELLDPETAAAVRAVVTDELLEAEEEIEEEDLSEEEVEELLEEVLEEIEEDLEELGVPAEKRARLVAVAEEELEEVLEEWKEER
B4: GBRAP_78_6625 (protein)
chain: EIKKLLEKALKKVEEAAKLATKIPSEEGIEILDHLIDAFEYIEEAIEEGGDLEKLEKALKHLEEALKEIEKLNNPELEELKKLVKEAIKLLKKAIELKKK
B5: GBRAP_39_5692 (protein)
chain: EEEEEDEDVVSYLQALAAGRLYETGKSLEEAYKEAKKILEEEAKRHPELKELLEELIKLADEKGEEAKEVLIGIAVLIEEGTPLEEIKEHIEKAINYFKK
B6: GBRAP_11_2756 (protein)
chain: KKEKLKEMAELAEKAAELVKKLLEEGVDNEELQEELEKVLKELKKLVKEYGDEADKKLVEIAEELWKKAKEDEENKEQYYKELLATLRVLSGDFLLEYEE
B7: GBRAP_160_4385 (protein)
chain: AAALAALAKEIEALRKEFEEEAKDLNTEETRTLAIGVLAEVAALAWENEAISEETKDKIFAIIDEAIEELKANKDAPPEEIVAITTEAFDKIIALVKAEA
B8: GBRAP_160_4108 (protein)
chain: SAGAEAILADFREVFAEVLELWDEVSPEELVAYYEVETGSVIMDAMENYGLSDETADRLLDIRDEAAARLLAHGNVSREEVERILAEALARIEAAVAAAA
B9: GBRAP_9_7157 (protein)
chain: MEELIEKVEEVIEDMLEEIKEVVPEEVKPAVEKRREEVKKRLEELGEDENATEEEIIEEAERLVRETLEEMKKLVDPETAKIVEAIALTAELEIEEIGEE
B10: GBRAP_184_5064 (protein)
chain: KIYEETIEVTNLEEAKEKMKELKEKIKNFKGDLIVHLKLPEFNKEIVKAILDELAEIKKAGYAKNITLGIDADTTEEEVDFLISTADEKGINVVVALREE
B11: GBRAP_160_4175 (protein)
chain: SEKLEEAEKKIKEIFEEAYKMMEGESAEERAAIVAVAFGEIILYLEEKGLLTDETEAKIDEIEDEAVEYILENPDLTEEELRELLEESAEKIIKALKENS
B12: GBRAP_160_4178 (protein)
chain: SEKIEEAEEEIEEIFEEAYEMMKGQTAEERAAIVDVAFGEIILYLEEKGLLTDETEAKIDEIRDETVSYILANPDLTDEELRELLEEAAEEIIEALRENS
B13: GBRAP_52_6269 (protein)
chain: MKELAEKLAKEFIETSLNGTEEEVKEFAKKLVETESQELIELMLEIVVEMAKSLNAEELEKLLDAFLILEDELEEAGKDTLPAEDAAAELAKLYMEKLKE
B14: GBRAP_52_5996 (protein)
chain: AEARIRALAEELVAAVLAGDEERVRAILRRIAAELSDEEIVETVRLATRLLARDPRATLEDLARFIDIVEEVLEEEGKSDRLIADVLGAIAEAIAEVEAE
B15: GBRAP_52_5997 (protein)
chain: REERIEALARELVEATLAGDDERVRALLRRIAAELSDEEIVETVRLATRLLERDPRATLEDLANFIDLVEDVLEEEGKSDELIARVLGAIAEAIYEAELE
B16: GBRAP_39_5719 (protein)
chain: EEEEEAENIFSYYEAVGAKKMYERGISLDELFAELYARARELAADDPELAAALDELRALAEAAGDEAKLAAAGLMSRLVEGEPREEILADAEKLIAYLKS
B17: GBRAP_128_3452 (protein)
chain: STEEKVKKAEELMNKIIESSDEEVPALAAELVDLIGESDDESAKAIAEVIIKKIPELSEEKLEILADVFVARRPELTPEKQEVLNEIAVAIGEEILEKEE
B18: GBRAP_125_2964 (protein)
chain: SEEEDLEALATLAKALGFDEDDVEEAVRLARKFGFKNTLIALFLAEGYDEVADLVEKLTEEEAKEVLKRLAEEIKKNPELTPEEVVKLAKELFEEVIAKK
B19: GBRAP_160_4000 (protein)
chain: MEEIEELKEEIEEIIDETIAAMEGLTPEERLTLVRGMVGEIIQLVEDSPAVSDEAEDEIAELGDELVEEVEANRDAPLEVWRELLERFLEEIKKILDKEE
B20: GBRAP_11_2888 (protein)
chain: KKEKLKELAELARKIAELIEKLLEEGTDNEELLKEIEKLLKELEKLTKEYADKGSQKLTEIAKELFKKALEDPENRKEYLEELLAAVRVLEGDYLLEYEE
B21: GBRAP_128_3538 (protein)
chain: SLEEVKKRAREVMEKIKNSSVEEAYEITKEFLEELKSLSLEEVEAAIEVLEELLPELSAEKLEAIADAMREMRPTLSPEKQRLVADLQVEALNEAEEKEE
B22: GBRAP_35_5578 (protein)
chain: EDKEMLLETVRDLAEATIEAIKEGDLDLAIALLEALLRTAELAVEELANDAEALEEIAALLERVIAAIKEHLADDPRVQALLARLEALLARTKALLAAVK
B23: GBRAP_184_5199 (protein)
chain: KVLEIEVTVSNLEEAKKKMEEILAKAKEEKADLLLILDLKTSTKEIIETIMNALGKIKKEGYAPNVLVELEGDLSDENIDLAFKLADEAGVSLVIALPEE
B24: GBRAP_11_2855 (protein)
chain: KKEKLKEIAELAKKAIELLKELLKKGVDDKELQKKIKELLEKLLELVKKYLDEASVKLAKEALESFKKSLEDPENKEKYINESLAFLEVLLGDVLLEIDE
B25: GBRAP_139_3755 (protein)
chain: SKTEEAIKEIVELVKDPNATLEEIEEKVKEIAKELDEESIKKVLKAAAEAAKSLSVERIEELEERFIKILKEEGRSEDVIDFLEGEFNEAAALSAYREEL
B26: GBRAP_196_5419 (protein)
chain: SLVQEARKINEEAEKRLKATDKEVTVVVSTGDLERHREAVEKAIDYAKEHPDELVLLVFMDDLETALEAARYAKELAEKEGVDLVVEVASRELEEHPDEE
B27: GBRAP_14_3875 (protein)
chain: MEEIKKIIDDMVAEIVAFVKEVSPEIAPEVEKRLNEIREKTLARIEETGDPLAAFDAMEEEMIAAMEEITADLPEEDRTAILAELRVRLAEARYRIDEVL
B28: GBRAP_150_3934 (protein)
chain: DLEELLLLAESVADLLDLALNEGIDRLKALKRAQELLKDLIKEADEELKEIAKKAQELIKKAIKLEEEGGEEKEIKKLLKKAQELAKELAKELEKKIEEE
B29: GBRAP_11_2819 (protein)
chain: MDEVVKELIEVLKKLAEAADKYLKEDVGDEELLKKIEELAKKALELAKKLNDPAVIREAQAILDTVEEAKKDPANREQYVANARAGARTLLANLEEEAEE

The binders below were run against GABARAP, O95166 (assay: median log2 fold change of GCK-ALFA target abundance (FLAG IP / Myc IP barcode read proportion) (log2 ratio); each designed protein is fused to an ALFA-tag nanobody in HEK293 cells to bring the named protein to FLAG-tagged glucokinase (GCK); Myc marks an untargeted standard; higher = target protein stabilised (more abundant)). Conditions: target protein: 3xFLAG-MCP-GCK-ALFA reporter; HEK293 landing pad (RPLP).
GABARAP, O95166, sequence (O95166 whole entry, the tested form may be a part): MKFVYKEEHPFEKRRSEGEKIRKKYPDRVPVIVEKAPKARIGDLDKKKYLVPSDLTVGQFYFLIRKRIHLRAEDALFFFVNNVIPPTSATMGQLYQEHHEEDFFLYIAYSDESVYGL
In short: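 The readout is target abundance, the per-binder median log2 ratio of FLAG to Myc barcode read proportions. It came from HEK293 landing-pad cells carrying a recombined ALFA-nanobody-fused binder library, induced with 2 μg mL^−1 doxycycline and transfected with a plasmid for a FLAG-tagged target and a Myc-tagged standard. After 48 h, lysates were immunoprecipitated with anti-FLAG and anti-Myc, and circular RNA barcodes were reverse transcribed, amplified and sequenced. Each barcode needed a proportion of at least 10^−7 in both replicates and each binder at least 3 barcodes per replicate, a pseudocount of 10^−6 was added, and the replicates were pooled.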

Binder	median log2 fold change
B1	0.194
B2	0.0163
B3	-0.608
B4	0.283
B5	0.284
B6	0.0874
B7	-0.171
B8	-0.764
B9	-0.11
B10	0.127
B11	-0.178
B12	-0.598
B13	0.267
B14	-0.179
B15	-0.74
B16	0.194
B17	0.274
B18	-0.94
B19	-0.0825
B20	-0.0328
B21	0.273
B22	-0.85
B23	-0.0295
B24	0.193
B25	0.234
B26	0.0489
B27	0.256
B28	0.0862
B29	0.324
